Reference: the antibiotic and cytotoxicity screens of Wong et al. (2023)
The campaign covered roughly 39,000 compounds. About 1,500 (3.8%) were called active. What follows is part of a selection rich in actives, with near analogues and random picks from the rest.

System: HSkMC (human skeletal muscle cells)
Assay: cytotoxicity call (relative viability < 0.9)
Conditions: 10 µM

Row | Compound | cytotoxicity call
1 | C[C@@H]1CCCCO[C@H](CN(C)Cc2ccc(Cl)c(Cl)c2)[C@@H](C)CN([C@@H](C)CO)C(=O)c2cc(NS(=O)(=O)c3ccc(F)cc3)ccc2O1 | active
2 | CCc1ccc(NC(=O)C2CCN(S(=O)(=O)c3c(C)[nH]c(=O)[nH]c3=O)CC2)cc1 | inactive
3 | C[C@@H]1CN([C@@H](C)CO)C(=O)c2cc(NC(=O)Nc3cccc4ccccc34)ccc2O[C@@H](C)CCCCO[C@H]1CN(C)Cc1ccc2c(c1)OCO2 | active
4 | C[C@H]1CN([C@@H](C)CO)C(=O)c2cc(NC(=O)Nc3cccc4ccccc34)ccc2O[C@@H]1CN(C)C(=O)Nc1cccc2ccccc12 | inactive
5 | O=c1cc(O)nc[nH]1 | inactive
6 | C[C@H]1CCN=C(N)S1 | inactive
7 | Cn1c(CN)nc2ccccc2c1=O | inactive
8 | C[C@@H]1CN([C@@H](C)CO)C(=O)c2cccc(NS(=O)(=O)c3cn(C)cn3)c2O[C@H]1CN(C)S(=O)(=O)c1cccs1 | inactive
9 | C[C@@H]1CN([C@H](C)CO)C(=O)c2ccccc2-c2ccccc2CO[C@@H]1CN(C)Cc1cccc(C(F)(F)F)c1 | inactive
10 | COc1ccc(S(=O)(=O)Nc2ccc3c(c2)C(=O)N([C@@H](C)CO)C[C@@H](C)[C@H](CN(C)S(C)(=O)=O)O3)cc1 | inactive
11 | COc1cc(C(=O)O)ccc1NC(=O)[C@@H]1N[C@@H](CC(C)(C)C)[C@](C#N)(c2ccc(Cl)cc2F)[C@H]1c1cccc(Cl)c1F | active
12 | C[C@H]1CCCCO[C@H](CN(C)Cc2ccc(Cl)c(Cl)c2)[C@@H](C)CN([C@@H](C)CO)C(=O)c2cc(NC(=O)Nc3ccc(F)cc3)ccc2O1 | inactive
13 | C[C@@H]1CCCCO[C@@H](CN(C)C(=O)CCCN(C)C)[C@H](C)CN([C@H](C)CO)C(=O)c2cc(NC(=O)Nc3ccc(C(F)(F)F)cc3)ccc2O1 | inactive
14 | CN(CC(=O)O)C1CCCC1 | inactive
15 | COC(=O)CCCCCCC(=O)Nc1ccc(NC(=O)CCCC[P+](c2ccccc2)(c2ccccc2)c2ccccc2)cc1 | inactive
16 | COCC(=O)N1C[C@@H](C)[C@@H](OC)CN(C)C(=O)c2cc(NC(=O)c3ccc(F)cc3)ccc2OC[C@H]1C | inactive
17 | CN1CCN(C(=O)C[C@H]2C[C@H]3c4cc(NC(=O)c5ccc6c(c5)OCO6)ccc4O[C@H]3[C@@H](CO)O2)CC1 | inactive
18 | CO[C@@]12[C@@H]3N[C@@H]3CN1C1=C(C(=O)C(N)=C(C)C1=O)[C@@H]2COC(N)=O | active
19 | O=C(C[C@@H]1CC=CCC[C@@H](Cc2ccc(F)cc2)C(=O)OC[C@@H](Cc2c[nH]c3ccccc23)NC1=O)N[C@H](CO)Cc1ccccc1 | active
20 | COc1ccc(CN(C)C[C@H]2OCCCC[C@H](C)Oc3ccc(NS(=O)(=O)c4ccc(OC)cc4)cc3C(=O)N([C@H](C)CO)C[C@H]2C)cc1 | inactive

Row | Compound | cytotoxicity call
21 | C[C@H](CO)N1C[C@H](C)[C@H](CN(C)C(=O)Nc2ccc(C(F)(F)F)cc2)OCCCC[C@H](C)Oc2ccc(NC(=O)NC3CCCCC3)cc2C1=O | inactive
22 | CCS(=O)(=O)CCn1c([N+](=O)[O-])cnc1C | inactive
23 | C[C@H]1CCCCO[C@@H](CN(C)S(=O)(=O)c2ccccc2)[C@@H](C)CN([C@@H](C)CO)C(=O)c2cc(NC(=O)Nc3ccc(C(F)(F)F)cc3)ccc2O1 | inactive
24 | Cc1ccccc1[C@@H](c1ncccc1C)N(C)C(=O)C1CCN(CCOc2ccc3ccccc3c2)CC1 | inactive
25 | C[C@@H]1CN([C@H](C)CO)C(=O)c2cc(NS(=O)(=O)c3ccc(Cl)cc3)ccc2O[C@@H](C)CCCCO[C@@H]1CN(C)Cc1ccc(C(=O)O)cc1 | inactive
26 | Cc1ccc2[nH]c(=O)c(C3=NN(C(=O)CCC(=O)O)[C@H](c4ccc(Br)cc4)C3)c(-c3ccccc3)c2c1 | inactive
27 | C[C@H]1O[C@@H](O[C@H]2[C@@H](O)C[C@H](O[C@H]3[C@@H](O)C[C@H](O[C@H]4CC[C@@]5(C)[C@H](CC[C@@H]6[C@@H]5CC[C@]5(C)[C@@H](C7=CC(=O)OC7)CC[C@]65O)C4)O[C@@H]3C)O[C@@H]2C)C[C@H](O)[C@@H]1O | active
28 | C[C@@H]1CN([C@@H](C)CO)C(=O)c2cc(NC(=O)Nc3ccccc3)ccc2O[C@@H]1CN(C)Cc1ccc(Cl)c(Cl)c1 | active
29 | O=C(O)c1ccc[n+]([O-])c1 | inactive
30 | COc1ccc(S(=O)(=O)N[C@H]2C=C[C@H](CC(=O)N3CCC(Cc4ccccc4)CC3)O[C@H]2CO)cc1 | inactive
31 | Cc1cc(C(=O)Nc2cccc3c2O[C@H](CN(C)C(=O)Nc2ccc4c(c2)OCO4)[C@@H](C)CN([C@H](C)CO)C3=O)n(C)n1 | inactive
32 | C[C@H](CO)N1C[C@H](C)[C@H](CN(C)C(=O)Cc2ccccc2)OCCCC[C@H](C)Oc2ccc(NC(=O)Nc3ccc4c(c3)OCO4)cc2C1=O | inactive
33 | C[C@H](CO)N1C[C@H](C)[C@H](CN(C)C(=O)Nc2cccc(Cl)c2Cl)OCc2ccccc2-c2c(n(C)c3ccccc23)C1=O | inactive
34 | C[C@H](CO)N1C[C@H](C)[C@H](CN(C)C(=O)Nc2ccc(C(F)(F)F)cc2)Oc2c(NC(=O)NC3CCCCC3)cccc2C1=O | inactive
35 | COc1ccc(NC(=O)Nc2cccc3c2O[C@H](CN(C)Cc2ccc(-c4ccccc4)cc2)[C@H](C)CN([C@@H](C)CO)C3=O)cc1 | inactive
36 | C[C@H](CO)N1C[C@H](C)[C@H](CN(C)S(=O)(=O)c2cn(C)cn2)Oc2ccc(NC(=O)CCCN(C)C)cc2C1=O | inactive
37 | CCCNC(=O)N1C[C@@H](O)COC[C@@H]2O[C@@H](CC(=O)N3CCOCC3)CC[C@H]21 | inactive
38 | C[C@@H]1CN([C@@H](C)CO)C(=O)c2cc(NS(=O)(=O)c3ccc(Cl)cc3)ccc2O[C@@H](C)CCCCO[C@H]1CN(C)Cc1ccc(C(F)(F)F)cc1 | active
39 | Cc1ccc(S(=O)(=O)Nc2ccc3c(c2)C(=O)N([C@@H](C)CO)C[C@@H](C)[C@H](CN(C)Cc2ccccc2)OCCCC[C@@H](C)O3)cc1 | inactive
40 | CN[C@H]1CC[C@@H](c2ccc(Cl)c(Cl)c2)c2ccccc21 | inactive
